In PubChem BioAssay (NCATS):
Records with an inconclusive call do not appear. Active and inactive are the calls of the source. Unless noted, calls come from the whole dose curve; as a rule, active = well fitted curve in the direction sought with a large enough effect; inconclusive = small, poorly fitted or top-dose-only effect, or another doubt; inactive = no such curve, though single readings can be large; an effect the other way counts as inactive or inconclusive.

Experiments:
[1] = Confirmation and Secondary Assay for Modulators of Hemoglobin Beta Chain Splicing at IVS2 654 locus (AID 910);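 note: HeLa cells stably carrying EGFP split by mutant beta-globin IVS2-654 intron; per-well total GFP intensity by laser scanning cytometry after 2-day treatment; % of control where 0% means no effect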
Summary of the method: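 Readout: per-well total peak green fluorescence (488 nm ex, 500–520 nm em) from objects 5–250 µm, reflecting correct splicing of an EGFP-654 reporter. Compounds were applied for 2 days at 37 °C to overnight-plated HeLa EGFP-654 cells; controls were DMSO and 500 nM IVS2-654 PNA.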

[2] = Confirmation and Secondary Assay for Modulators of Hemoglobin Beta Chain Splicing at IVS2 705 locus (AID 930);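 note: HeLa cells stably expressing the EGFP-705 splicing reporter; GFP fluorescence per well restored by corrected splicing of the IVS2-705 intron in EGFP; series mostly up to about 46 µM; % of control where 0% means no effect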
Summary of the method: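 Per-well GFP, captured at 1 x 8 µm resolution with 488 nm excitation, served as the read-out for HeLa EGFP-705 cells incubated 2 days with test compound versus DMSO.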

[3] = Cell Viability - LYMP2-001 (AID 921);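 note: series mostly up to about 92 µM; cells exposed to compound for 24 h at 37 °C; 0% = DMSO only and full inhibition = tetraoctylammonium bromide control wells; nearly all actives have a fitted effect of over 70% in size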
Summary of the method: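 qHTS, 1536-well; lymphoblastoid cells, 24 hr compound, 37 C; ATP by CellTiter-Glo, 30 min RT; luminescence; Hill-fit AC50.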

[4] = MultiTox-Fluor Cytotoxicity Assay - LYMP1-001 - Dead Cells (AID 946);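 note: cells exposed to compound for 16 h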
Summary of the method: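 Seed 2500 LYMP1-001 cells/well, incubate 5 hr at 37 C; add compound, 16 hr at 37 C; add MultiTox-Fluor reagent, 60 min RT; read dead-cell fluorescence Ex/Em=485/520. Normalize to DMSO and 15 uM tetraoctylammonium bromide.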

[5] = MultiTox-Fluor Cytotoxicity Assay - LYMP1-001 - Live Cells (AID 947);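 note: 0% = DMSO only and full inhibition = tetraoctylammonium bromide control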
[6] = Cell Viability - LYMP1-002 - Assay at 16 hr (AID 948);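 note: 0% = DMSO alone and full effect = 92 µM tetraoctylammonium bromide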
Summary of the method: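 Acute cytotoxicity is scored as a concentration-dependent fall in intracellular ATP in a human lymphoblastoid line (LYMP1-002) after 16 hr compound exposure at 37 C, measured by luciferase luminescence.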

[7] = MultiTox-Fluor Cytotoxicity Assay - LYMP1-002 - Live Cells (AID 955);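 note: cells exposed to compound for 16 hours; % is set by controls: 0 for no effect and ±100 for the full control effect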
Summary of the method: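 Cells were seeded at 2500 per well and incubated 5 hr. Compounds were then added for 16 hr at 37 C, followed by MultiTox-Fluor reagent for 60 min at room temperature and fluorescence reading of viable-cell protease signal.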

[8] = MultiTox-Fluor Cytotoxicity Assay - LYMP1-002 - Dead Cells (AID 960);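 note: cells exposed to compound for 16 h at 37 °C; nearly all actives have a fitted effect of over 60% in size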
Summary of the method: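 Cells were plated, rested 5 hr, then treated with compound dilution series for 16 hr at 37 C. After adding substrate reagent and 60 min at room temperature, dead-cell protease fluorescence gave concentration-response curves fitted by the Hill equation.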

[9] = MultiTox-Fluor Cytotoxicity Assay - LYMP1-003 - Dead Cells (AID 961);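 note: cells exposed to compound for 16 h at 37 °C; nearly all actives have a fitted effect of over 70% in size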
Summary of the method: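 LYMP1-003 lymphoblastoid, 2500 cells/well, 5 hr settle then 16 hr cpd at 37 C; MultiTox-Fluor reagent 60 min RT; Ex/Em 485/520 dead-cell signal; norm. DMSO = 0%, 15 uM tetraoctylammonium bromide = 100%; Hill AC50.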

[10] = MultiTox-Fluor Cytotoxicity Assay - LYMP1-003 - Live Cells (AID 962);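 note: cells exposed to compound for 16 hours at 37 °C; 0% = DMSO only and full loss = 92 µM tetraoctylammonium bromide; cytotoxic hits lower the live-cell protease signal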
Summary of the method: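 Acute cytotoxicity is scored as a drop in live-cell protease activity in human lymphoblastoid LYMP1-003 cells after 16 hr compound exposure at 37 C. AC50 values come from Hill-equation modelling of concentration-response data.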

[11] = Cell Viability - LYMP1-003 - Assay at 24 hr (AID 963);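 note: plate controls were DMSO only for no effect and tetraoctylammonium bromide positive control for full effect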
Summary of the method: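 Cytotoxicity is scored as a concentration-dependent fall in ATP-linked luciferase signal in human lymphoblastoid LYMP1-003 cells treated 24 hr at 37 C in complete culture medium.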

[12] = Cell Viability - LYMP1-003 - Assay at 40 hr (AID 964); note: series mostly up to about 92 µM; % is set by controls: 0 for no effect and ±100 for the full control effect; nearly all actives have a fitted effect of over 60% in size
Summary of the method: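 Luminescent ATP signal (CellTiter-Glo) served as the viability read-out after 40 hr compound treatment of human lymphoblastoid LYMP1-003 cells at 37 C. Decreases in ATP were fitted with the Hill equation to give AC50.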

[13] = Cell Viability - LYMP2-003 (AID 965);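 note: cells exposed to compounds for 24 h before reading; 0% = DMSO only and full effect = 92 µM tetraoctylammonium bromide; nearly all actives have a fitted effect of over 50% in size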
Summary of the method: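 Acute cytotoxicity is scored as a concentration-dependent drop in intracellular ATP, measured by luciferase luminescence in human lymphoblastoid cells treated for 24 hours at 37 C. AC50 values derive from Hill-equation modelling.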

[14] = Cell Viability - LYMP2-004 (AID 966);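 note: cells exposed to compound for 24 h; plate controls were DMSO only for no effect and tetraoctylammonium bromide control for full effect; nearly all actives have a fitted effect of over 65% in size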
Summary of the method: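 qHTS cytotoxicity: human lymphoblastoid line, 24 hr compound treatment, 37 C, complete medium. Viability read as cellular ATP via luciferase luminescence; tetraoctylammonium bromide served as positive control.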

[15] = qHTS Assay for Identification of Small Molecule Agonists for Hypoxia Response Element Signaling Pathway (AID 914; active = well fitted activation curve with a large enough effect in the signal ratio, with a control signal flat, not every such curve was filed as active; the % refers to the signal ratio; note: % of control where 0% means no effect); details: ME-180 (cervical carcinoma) HRE-bla reporter, beta-lactamase ratio, CoCl2, 17 h; hits give high values
Summary of the method: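 In Opti-MEM containing 0.5% dialyzed FBS and 10 mM HEPES, ME-180 HRE-bla cells received a compound titration and EC50 CoCl2. They were incubated 17 hours, then CCF4-loaded 2.5 hours at room temperature before ratio reading.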

[16] = qHTS Assay for Identification of Small Molecule Agonists for Thrombopoietin (TPO) Signaling Pathway (AID 917); note: % is set by controls: 0 for no effect and ±100 for the full control effect
Summary of the method: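 Quantitative HTS for pathway activators: compounds were pin-transferred onto IL-3-starved Ba/F3 cells expressing human TPO receptor, TPO was added at its EC50 (26 pM final), and after 24 hrs at 37 C reporter luciferase was measured.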

[17] = target: Muscarinic acetylcholine receptor M1 (Rattus norvegicus) (UniProt P08482); assay: qHTS Assay for Antagonists of Acetylcholine Muscarinic M1 Receptor: Kinetic Measurement of Intracellular Calcium Response (AID 943);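 note: Fluo-4 calcium signal as peak divided by basal fluorescence over 4 min; series mostly up to about 35 µM; nearly all actives have a fitted effect of over 75% in size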
Muscarinic acetylcholine receptor M1 (Rattus norvegicus), sequence (P08482 whole entry, looked up): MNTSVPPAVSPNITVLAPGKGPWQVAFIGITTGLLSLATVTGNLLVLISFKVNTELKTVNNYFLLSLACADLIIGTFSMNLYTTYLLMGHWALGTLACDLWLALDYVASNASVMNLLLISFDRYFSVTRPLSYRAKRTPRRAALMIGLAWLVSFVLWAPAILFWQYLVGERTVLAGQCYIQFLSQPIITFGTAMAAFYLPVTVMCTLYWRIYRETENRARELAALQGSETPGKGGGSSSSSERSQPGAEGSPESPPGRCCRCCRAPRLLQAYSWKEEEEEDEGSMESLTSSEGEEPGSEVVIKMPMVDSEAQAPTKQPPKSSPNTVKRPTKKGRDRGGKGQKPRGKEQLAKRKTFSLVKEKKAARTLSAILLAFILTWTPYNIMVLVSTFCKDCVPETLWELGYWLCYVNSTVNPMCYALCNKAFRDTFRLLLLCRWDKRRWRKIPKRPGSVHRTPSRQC
Summary of the method: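 Antagonism is measured as inhibition of the carbachol-evoked calcium rise in CHO cells transfected with rat M1. Cells are dye-loaded, exposed to compound for 10 min, then stimulated with 100 nM carbachol (EC80).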

[18] = target: Muscarinic acetylcholine receptor M1 (Rattus norvegicus) (UniProt P08482); assay: qHTS Assay for Antagonists of Acetylcholine Muscarinic M1 Receptor: Measurement of IP-One Response (AID 944); note: nearly all actives have a fitted effect of over 75% in size
Summary of the method: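 Antagonist mode with rat M1 receptor transfected into CHO cells. Compound is added first for 10 min, carbachol at its EC80 follows for 30 min, and lysis reagents then allow TR-FRET detection of accumulated IP1.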

[19] = target: Pyruvate kinase (Leishmania mexicana) (UniProt Q27686); assay: qHTS Validation Assay for Inhibitors of Leishmania Mexicana Pyruvate Kinase (AID 945);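 note: 0% = DMSO only neutral control wells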
Pyruvate kinase (Leishmania mexicana), sequence (Q27686 2-499 E452W): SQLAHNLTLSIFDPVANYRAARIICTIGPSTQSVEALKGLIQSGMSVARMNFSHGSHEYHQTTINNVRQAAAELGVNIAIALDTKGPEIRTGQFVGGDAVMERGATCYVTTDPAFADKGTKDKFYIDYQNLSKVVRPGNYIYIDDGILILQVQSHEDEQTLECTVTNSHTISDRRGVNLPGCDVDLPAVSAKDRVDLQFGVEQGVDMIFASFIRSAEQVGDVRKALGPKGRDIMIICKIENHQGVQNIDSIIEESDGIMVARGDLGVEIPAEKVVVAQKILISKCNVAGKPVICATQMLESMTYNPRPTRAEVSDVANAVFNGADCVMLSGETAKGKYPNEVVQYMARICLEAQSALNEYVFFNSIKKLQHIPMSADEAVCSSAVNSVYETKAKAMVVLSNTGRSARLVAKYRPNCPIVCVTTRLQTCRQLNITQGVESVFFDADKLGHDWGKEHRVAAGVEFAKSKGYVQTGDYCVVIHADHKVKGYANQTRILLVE
Summary of the method: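 An endpoint luciferase assay: 0.2 nM LmPYK E451W turns over 0.5 mM PEP with 0.1 mM ADP for 1 h at room temperature, pH 7.2, before PKLight addition. Values are normalized to DMSO-only wells.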

[20] = target: Pyruvate kinase PKM (Homo sapiens) (UniProt P14618); assay: qHTS Assay for Activators of Human Muscle Pyruvate Kinase (AID 954; active = well fitted curve in the direction sought with a large enough effect, not every such curve was filed as active;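 note: 0% = uninhibited enzyme and -100% = no enzyme or full thiadiazolimine inhibition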)
Pyruvate kinase PKM (Homo sapiens), sequence (P14618 whole entry, looked up): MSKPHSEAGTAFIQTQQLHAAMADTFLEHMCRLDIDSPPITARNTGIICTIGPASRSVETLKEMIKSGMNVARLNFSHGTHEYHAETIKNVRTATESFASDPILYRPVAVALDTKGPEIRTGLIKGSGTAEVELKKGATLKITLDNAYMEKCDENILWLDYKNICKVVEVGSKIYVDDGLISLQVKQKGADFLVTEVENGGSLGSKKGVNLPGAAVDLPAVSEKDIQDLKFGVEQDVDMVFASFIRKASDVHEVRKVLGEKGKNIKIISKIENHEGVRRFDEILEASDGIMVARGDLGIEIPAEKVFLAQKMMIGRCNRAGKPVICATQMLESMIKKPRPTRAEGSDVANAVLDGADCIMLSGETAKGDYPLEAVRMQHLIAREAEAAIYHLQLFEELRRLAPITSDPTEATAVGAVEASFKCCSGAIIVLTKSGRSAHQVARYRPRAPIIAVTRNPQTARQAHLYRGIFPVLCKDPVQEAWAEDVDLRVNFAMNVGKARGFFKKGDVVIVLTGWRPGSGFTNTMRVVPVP
Summary of the method: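 PKM2, human, >95% pure, 0.1 nM; PEP 0.5 mM (Km), ADP 0.1 mM; 50 mM imidazole pH 7.2, 50 mM KCl, 0.01% Tween 20, 0.05% BSA; 1 h RT; luciferase luminescence readout.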

Measured: activation

Cc1onc(-c2ccccc2)c1-c1ccc(S(N)(=O)=O)cc1
inactive: [1] | [2]

Cc1cc(O)cc(C)c1Cl
inactive: [1] | [2]

O=C(O)CCCCC1CCSS1 (centres undefined)
not listed: [15] | [16] | [17] | [18] | [19] | [20]
inactive: all other assays above

CCN(CC)CCOC(=O)C(c1ccccc1)c1ccccc1
inactive: [1] | [2]

Cc1cc(C)nc(NS(=O)(=O)c2ccc(N)cc2)n1
inactive: [1] | [15] -4.03% | [3] | [2] | [4] | [5] | [6] | [7] | [8] | [9] | [10] | [11] | [12] | [13] | [14]

CC(=O)OCC(COC(C)=O)OC(C)=O
not listed: [15] | [16] | [17] | [18] | [19] | [20]
inactive: all other assays above

Nc1ccc(C(=O)Oc2ccccc2)c(O)c1
inactive: [1] | [2]

CNCc1ccccc1
inactive: [1] | [2]

Cc1c(NC(=O)c2cccnc2)c(=O)n(-c2ccccc2)n1C
inactive: [1] | [2]

CC1CC(OC(=O)c2ccccc2O)CC(C)(C)C1 (centres undefined)
not listed: [15] | [16] | [17] | [18] | [19] | [20]
inactive: all other assays above

C/C=C/C(=O)N(CC)c1ccccc1C
inactive: [1] | [2]

Cn1c(=O)c2c(ncn2CCO)n(C)c1=O
inactive: [1] | [2]

CC(=O)Oc1cccc(O)c1
inactive: [1] | [2]

NC(=O)c1ccc([N+](=O)[O-])cc1Cl
inactive: [1] | [2]

Cc1cc(=O)[nH]c(=S)[nH]1
not listed: [15] | [16] | [17] | [18] | [19] | [20]
inactive: all other assays above

CCOC(N)=O
inactive: [1] | [2]

C[n+]1ccccc1/C=N/O
inactive: [1] | [2]

Nc1ccc(S(=O)(=O)c2ccc(N)cc2)cc1
not listed: [15] | [16] | [17] | [18] | [19] | [20]
inactive: all other assays above

COc1ccc2cc(CCC(C)=O)ccc2c1
inactive: [1] | [2]

Cc1cccc(C(=O)O)c1O
inactive: [1] | [2]

CC(C)=CCC/C(C)=C/CO
inactive: [1] | [2]

Cc1cccc(Nc2ccccc2C(=O)O)c1C
inactive: [1] | [2]

C=CCSCC1Nc2cc(Cl)c(S(N)(=O)=O)cc2S(=O)(=O)N1 (centres undefined)
inactive: [1] | [2]

O=C(O)c1ccccc1C(=O)Nc1ccc(S(=O)(=O)Nc2nccs2)cc1
inactive: [1] | [2]

C[N+]1(C)CCCC(OC(=O)C(O)(c2ccccc2)c2ccccc2)C1 (centres undefined)
inactive: [1] | [2]

CC1CCc2cc(F)cc3c(=O)c(C(=O)O)cn1c23 (centres undefined)
inactive: [1] | [2]

CC(=O)Nc1cccc(O)c1
not listed: [15] | [16] | [17] | [18] | [19] | [20]
inactive: all other assays above

Cc1cc(NC(=O)C2=C(O)c3ccccc3S(=O)(=O)N2C)no1
inactive: [1] | [2]

NC(N)=NCCN1CCCCCCC1
inactive: [1] | [2]

CCN(CC)C(=O)c1cccc(C)c1
not listed: [15] | [16] | [17] | [18] | [19] | [20]
inactive: all other assays above

CCCCOC(=O)c1ccc(N)cc1
not listed: [15] | [16] | [17] | [18] | [19] | [20]
inactive: all other assays above

CC(=O)NS(=O)(=O)c1ccc(N)cc1
not listed: [5] | [15] | [16] | [17] | [18] | [19] | [20]
inactive: all other assays above

CN1C(C)(C)CCCC1(C)C
inactive: [1] | [16] | [2] | [17] | [18] | [19] | [20]

CC(=O)Nc1ccccc1
not listed: [15] | [16] | [17] | [18] | [19] | [20]
inactive: all other assays above

NS(=O)(=O)c1cc(C2(O)NC(=O)c3ccccc32)ccc1Cl (centres undefined)
inactive: [1] | [2]

O=C(O)COC(=O)Cc1ccccc1Nc1c(Cl)cccc1Cl
inactive: [15] -4.27%

CC(=O)N[C@@H](CC(C)C)C(=O)O
inactive: [15] -5.35%

NC(=O)CC[C@@H](N)C(=O)O
inactive: [16] | [17] | [18] | [19] | [20]
